Sampled rows, rich in hits. Any-hit rate of the full collection: about 2.5%.
FXN GAA850 act: FXN promoter activators, primary screen, cell-based, luciferase luminescence, HEK293 lucGAA850 | HEK293 lucGAA850 FXN promoter luciferase reporter, 24 h; percent of 10 µM SAHA response | AID 540364, 2011 | activation, % at 6 µM | actives 0.56% (n = 360,000);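 active = activation above the average of all compounds screened plus 3 SD, cutoff fixed separately per campaign, cut at about 7.5% in these data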
EWS-Fli block: EWS/Fli-driven NR0B1 reporter inhibitors, primary screen, A673 cells, NR0B1 luciferase, luminescence, MLPCN library; viability-normalised; inhibition, % at 12.6 µM; actives 0.67% (n = 350,000);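 active = mean inhibition of at least 50% after viability correction, with every replicate also passing that limit; inconclusive = mean reaches 50% but only one of two replicates passes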;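 note: firefly luciferase signal divided by Alamar Blue viability fluorescence both relative to DMSO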
HIV Env fusion: inhibitors of HIV-1 Env-driven cell-cell fusion, primary screen, HeLa-JRFL effector, CEM21 target cells, luciferase. actives 1.1% (n = 360,000). AID 651610, 2012. inhibition, % at 12.3 µM;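 active = mean replicate inhibition score of at least 50 and every replicate individually at or above 50; inconclusive = only one of the two criteria met; inactive = mean below 50 and not all replicates reaching 50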
CFTR F508del cor: F508del CFTR correction, initial screen, CFBE line, single point; activity (quench increase), % at 7.58 µM; CFBE cells, YFP halide quenching; stimulated with forskolin plus potentiator P3; % fluorescence drop versus neutral controls; actives 0.36% (n = 350,000); AID 720511, 2013;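 active = mean added fluorescence quench of at least 8% versus neutral control, with both replicates also reaching 8%; inconclusive = only one of the mean or replicate conditions met; inactive = mean below 8% and not both replicates reaching 8%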;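 note: cells transiently co-express mutant CFTR-F508del with the halide-sensitive YFP; corrector assay measuring rescue of mutant channel to the surface after 24 h compound exposure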
PAX8 reporter: inhibitors of PAX8-driven TPO luciferase reporter, primary screen, RMG-I cells, single concentration. SteadyGlo, 24 h. inhibition, % at 12.6 µM. AID 652154, 2013. actives 1.2% (n = 360,000);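 active = mean replicate inhibition at least 60% with every replicate also reaching 60%; inconclusive = only one of the two criteria is met; inactive = mean below 60% and not all replicates reaching 60%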;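 note: luciferase light reporting Pax8 driven TPO promoter activity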
Numbers stand for hits; i = inactive; ? = inconclusive; nt = no result shown; ! = a repeat was not active; [ ] = another dose, or the depositor's remark.

SMILES | FXN GAA850 act | EWS-Fli block | HIV Env fusion | CFTR F508del cor | PAX8 reporter
COCCNc1nc(NC(C)C)nc2ccsc12 | i | i | i | i | i
CN(CC(=O)Nc1cccc(S(=O)(=O)N2CCCC2)c1)CC(=O)Nc1ccc(F)c(F)c1F | i | i | i | 19.4 | i
COc1ccc(-n2nc([N+](=O)[O-])c(=NCCc3ccccc3)n2O)cc1 | i | i | nt | i | 94
COc1cccc(/C=N/NC(=S)Nc2cccc(C(=O)O)c2)c1O | i | 61 | i | i | i
COc1ccc(S(=O)(=O)N(C)C[C@H]2OCCCC[C@H](C)Oc3ccc(NS(=O)(=O)c4ccc(F)cc4)cc3C(=O)N([C@H](C)CO)C[C@H]2C)cc1 | nt | i | i | i | i
COc1cc(/C=C/c2cc[n+](C)cc2)ccc1OCC(=O)Nc1ccc(Cl)c(Cl)c1 | i | i | i | i | 109.5
CC(C)(CSc1ncccn1)NS(=O)(=O)c1ccccc1 | i | i | i | i | i
C/C=C/c1ccc([C@H]2[C@@H](CNC(=O)CC)N(C(=O)COC)[C@H]2CO)cc1 | nt | i | nt | 14 | i
COc1ccc(-c2cn(CC[C@H]3CC[C@@H](NC(=O)Cc4ccccn4)[C@H](CO)O3)nn2)cc1 | nt | i | i | i | 76.6
Cc1noc(C)c1S(=O)(=O)Nc1ccc2c(c1)C(=O)N([C@H](C)CO)C[C@@H](C)[C@H](CN(C)Cc1ccccc1)OCCCC[C@H](C)O2 | nt | i | i | i | i
CCOc1ccc(C(O)(CCC(C)C)C(CN2CCOCC2)c2ccccc2)cc1 (stereo not drawn) | i | i | 72.2 | i | i
C[C@@H]1CN([C@H](C)CO)C(=O)c2cc(NS(=O)(=O)c3ccc(Cl)cc3)ccc2O[C@H]1CN(C)Cc1ccc(-c2ccccc2)cc1 | nt | i | i | i | nt
CCSc1cc(N2CCOCC2)nc(-c2ccc(Cl)cc2)n1 | i | i | nt | i | 135.1
Cc1cccc(C(=O)Oc2ccc(/C=N/NC(=O)c3ccc(O)cc3)cc2)c1 | i | nt | i | i | i
COc1ccc(S(=O)(=O)N(C)C[C@@H]2Oc3cc(Br)ccc3S(=O)(=O)N([C@H](C)CO)C[C@@H]2C)cc1 | i | i | 57.3! | i | i
Cc1cccc(C)c1OCC(=O)OCC(=O)Nc1ccc(Cl)cn1 | i | i | i | 22.7 | i
O=C(C[C@@H]1CC[C@H]2[C@@H](COC[C@@H](O)CN2Cc2ccccc2F)O1)NC1CCC1 | nt | i | i | i | i
Cc1ccc(P(=O)(c2ccc(C)cc2)[C@@H](NC(c2ccccc2)c2ccccc2)c2ccccc2)cc1 | nt | i | i | i | i
Cn1c(=O)[nH]c2cc3ccccc3cc21 | i | nt | 70 | nt | i
O=C(c1ccc(CS(=O)c2ccccc2Cl)o1)N1CCN(c2ccccc2)CC1 (stereo not drawn) | i | 56 | i | i | i
C[C@H]1CN([C@@H](C)CO)C(=O)c2cc(NC(=O)CCCN(C)C)ccc2O[C@@H]1CN(C)Cc1ccc(Oc2ccccc2)cc1 | nt | nt | i | i | i
CCOCC(=O)NC1CCc2cc(OC(=O)COCC)c(OC)c(OC)c2-c2ccc(SC)c(=O)cc21 (stereo not drawn) | i | 53 | i | i | 91
COc1ccc(-c2cc(NC=O)c3ncc(-c4ccc(OC)c(OC)c4)n3c2)cc1OC | i | i | i | nt | i
CC1=C(C(=O)OCc2ccc3c(c2)OCO3)C(c2ccccc2OCc2ccccc2)NC(=O)N1 (stereo not drawn) | i | nt | 61 | nt | nt
COc1cccc(-c2nc(-c3ccccn3)no2)c1 | nt | nt | i | nt | 70
SMILES | FXN GAA850 act | EWS-Fli block | HIV Env fusion | CFTR F508del cor | PAX8 reporter
C[C@H](CO)N1C[C@H](C)[C@H](CN(C)Cc2ccc(Cl)c(Cl)c2)Oc2ccc(NC(=O)CCCN(C)C)cc2C1=O | nt | 70.2 | i | i | i
COc1ccc2c3c(n(C)c2c1)[C@@H](CO)N(CC1CCCCC1)CC31CCN(C(C)=O)CC1 | nt | i | i | i | nt
COCCN=c1scc(C)n1/N=C/C1CC2C=CC1C2 (stereo not drawn) | i | i | 63.1 | i | i
Cc1ccsc1/C=N/N1CCN(c2ccccc2)CC1 | 7.8 | i | nt | i | nt
Cc1ccc(S(=O)(=O)Nc2ccc3c(c2)C(=O)N([C@H](C)CO)C[C@H](C)[C@@H](CN(C)Cc2ccc(C(F)(F)F)cc2)OCCCC[C@@H](C)O3)cc1 | nt | i | i | i | i
O=C(Nc1cc(Cl)cc(Cl)c1)C1CCC(=O)N1Cc1ccccc1Cl (stereo not drawn) | i | nt | 53 | nt | i
Cn1cccc1/C=C1\SC(=Nc2ccc(O)cc2)NC1=O | i | i | i | 12.0 | i
C[C@H](CO)N1C[C@H](C)[C@H](CN(C)C(=O)C2CCCCC2)OCCCC[C@H](C)Oc2ccc(NC(=O)Nc3ccc4c(c3)OCO4)cc2C1=O | nt | i | 78.1[16.7 µM] | i | nt
COCC(=O)Nc1ccc2c(c1)C(=O)N(C)[C@@H]1CC[C@@H](CC(=O)NCc3ccccc3)O[C@@H]1CO2 | nt | i | i | i | i
COc1ccc(CNC(=O)N(C)C[C@H]2OCc3ccccc3-c3c(n(C)c4ccccc34)C(=O)N([C@@H](C)CO)C[C@@H]2C)cc1 | nt | i | 58[16.7 µM] | i | i
C[C@H]1CCCCO[C@H](CN(C)C(=O)C2CCCCC2)[C@@H](C)CN([C@@H](C)CO)C(=O)c2cc(NS(=O)(=O)c3ccc(Cl)cc3)ccc2O1 | nt | 53.7 | i | i | 86.5
Clc1ccc(SCc2csc(N3CCOCC3)n2)cc1 | i | i | i | i | i
O=C(CCN1CCCCC1)N[C@H]1CC[C@H](CCn2cc(-c3cccc(F)c3)nn2)O[C@H]1CO | nt | i | i | i | i
COc1ccc2c3c([nH]c2c1)[C@@H](CO)N(C(=O)C1CCCC1)CC31CN(Cc2nccs2)C1 | nt | i | nt | i | i
COc1ccc(S(=O)(=O)Nc2ccc3c(c2)C(=O)N([C@H](C)CO)C[C@H](C)[C@@H](CN(C)Cc2ccc(C(F)(F)F)cc2)OCCCC[C@@H](C)O3)cc1 | nt | i | i | i | i
Oc1ccc(N=C/C=C/c2cccc(Br)c2)cc1-c1nc2ccccc2s1 | 14 | nt | nt | nt | nt

High-throughput results deposited in PubChem BioAssay by several laboratories.
